Assay results as given in PubChem BioAssay (NCATS).
Inconclusive results are not listed. Unmarked numbers belong to inactive results. The source made the active and inactive calls. Calls follow the shape of the dose curve; as a rule, active = well fitted cell-killing curve with a large enough effect; inconclusive = small, poorly fitted or top-dose-only effect; inactive = flat fitted curve, though single readings scatter. Where a SMILES comes first, the peptide text is derived from it. Bridges are numbered along the chain shown (N, C = ends). [ ]: non-standard residue; d: D form. The star is where a group is joined. X1 = CCC(C)C(N)C1=NC(C(=O)*)CS1; dOrn = NCCC[C@@H](N)C(=O)O

experiment: Cellular viability qHTS for adrenocortical cancer (ACC) cell line NCI-H295R (AID 1963990); details: CellTiter-Glo ATP luminescence, 48 h; series mostly up to 46.1 µM; activity change, negative = viability loss: at the top concentration; also: nearly all actives have a fitted effect of over 60% in size
Description: PI: Naris Nilubol, MD Surgical Oncology Program, National Cancer Institute (NCI) National Institute of Health (NIH), Bethesda, Maryland Adrenocortical cancer (ACC) is a rare malignancy with poor survival outcomes and few treatment options. Currently, mitotane is the only FDA-approved therapy for ACC. Although adjuvant radiation therapy is rarely utilized, it has the potential to improve survival in select cases. Through a quantitative high-throughput drug screen (qHTS), we identified auranofin (AF), a thioredoxin reductase (TXNRD) inhibitor, as a promising candidate drug. This study aims to evaluate whether AF can enhance the efficacy of radiation therapy in the treatment of ACC. Two human ACC cell lines, SW-13 and NCI-H295R, were screened using the National Center for Advancing Translational Sciences (NCATS) Pharmaceutical Collection (NPC) and the Mechanism Interrogation PlatE (MIPE) library (~4,991 compounds). CellTiter-Glo (Cat # G7570, Promega, Madison, WI) was utilized to measure cell viability. Described herein are the results of the corresponding viability assay.
PROTOCOL TABLE (as described by Inglese J, Shamu CE and Guy RK. 2007) SEQUENCE No. (e.g., 1, 2, 3, etc.); […] (e.g., Cells, Incubation, Reagent, etc.); VALUE; DESCRIPTION. 1; Cells; 5 uL; white, solid-bottom, 1536-well tissue-culture treated plates. 2; Time; overnight culture at 37C with 5% CO2. 3; Compounds and control; 23 nL; Kalypsis pin tool (Wako USA) equipped with a 1536-well pin head to transfer to the assay plates. 4; Time; 48 hours; 37C with 5% CO2. 5; Reagent; 4 uL; CellTiter-Glo luminescent substrate mix. 6; Time; 20 min at room temperature. 7; Detection; Luminescence; ViewLux plate reader NOTES (numbers refer to Sequence numbers above) 1. NCI-H295R cells were harvested from a T175 flask and resuspended in ITS-supplemented DMEM serum-free medium at a concentration of 300 000 cells/mL. Then 5 uL of resuspended cells were dispensed into each well of white, solid-bottom, 1536-well tissue-culture-treated plates using a multidrop combi dispenser. The plates were covered with stainless steel gasket lids. 2-3. The plates were cultured overnight at 37C with 5% CO2. Twenty-three nL of compounds (eight selected concentrations from the NPC / MIPE) or positive control (10 mM stock of bortezomib) in DMSO was transferred to each well of the assay plate using a pin tool (Kalypsys, San Diego, CA, USA). The final concentration of the compounds in the 5 uL assay volume ranged from 0.5 nM to 46 uM. 4-6. After 48 hours of incubation at 37C and 5% CO2, 4 uL of CellTilter-Glo luminescent substrate mix (Promega, Madison, WI, USA) was added to each well. Then the plates were incubated for 20 minutes at room temperature. 7. After incubation, luminescence was measured using a ViewLux plate reader (PerkinElmer, Waltham, MA, USA) with a clear filter was used to measure the number of metabolically competent cells. To determine compound activity in the qHTS assay, the titration-response data for each sample was plotted and modeled by a four-parameter logistic fit yielding IC50 and efficacy (maximal response) values. Raw plate reads for each titration point were normalized relative to positive control ([…], 100% inhibition) and DMSO-only wells (basal, 0%). REFERENCES: Inglese J, Shamu CE and Guy RK, Reporting data from high throughput screening of small molecule libraries, Nature Chemical Biology, 2007, 3(8): 438-441. doi.org/10.1038/nchembio0807-438.

SMILES	activity change, negative = viability loss	Potency
CC(C)C[C@@H](N)[C@H](O)C(=O)N[C@H](C(=O)N[C@H](C(=O)N[C@@H](CC(=O)O)C(=O)O)C(C)C)C(C)C	1.72%	–
COc1ccc(-c2cc(=O)c3c(O)cc(O[C@@H]4O[C@H](CO[C@@H]5O[C@@H](C)[C@H](O)[C@@H](O)[C@H]5O)[C@@H](O)[C@H](O)[C@H]4O)cc3o2)cc1O	–	inactive
CC(C)C(C)(C)C(C)(C)C(C)(C)S	-20.3% [at 92.7 µM]	–
CCCCNC(=O)NS(=O)(=O)c1ccc(N)cc1	-11.1%	–
CN(C(Cc1ccc(OS(=O)(=O)c2cccc3cnccc23)cc1)C(=O)N1CCN(c2ccccc2)CC1)S(=O)(=O)c1cccc2cnccc12 (stereo not given)	-16.2%	–
CCN(C)S(=O)(=O)Nc1ccc(F)c(C(=O)c2c[nH]c3ncc(-c4cnc(C5CC5)nc4)cc23)c1F	–	28.2 µM (active)
COc1cc2c3c(n(CCCNCCO)c(=O)c2cc1OC)-c1cc2c(cc1C3=O)OCO2	–	2.82 µM (active)
CCCCC(CC)COC(=O)c1ccccc1C(=O)O (stereo not given)	-16.6% [at 92.7 µM]	–
c1ccc2sc(SSc3nc4ccccc4s3)nc2c1	8.38% [at 20 µM]	–
O=c1[nH]c(=O)n([C@H]2CCCO2)cc1F	-4.31%	–
COC(=O)c1cc(S(N)(=O)=O)ccc1OC	-4.48%	–
CCCc1c(OCCCCc2nn[nH]n2)ccc(C(C)=O)c1O	-1.7%	–
Cc1ccccc1C(=O)c1ccc(Nc2ccc(Br)cc2N)cc1Cl	–	31.6 µM (active)
Cc1cncc2cccc(S(=O)(=O)N3CCCN(C(=O)CN)C[C@@H]3C)c12	-23.1%	–
CCOc1cc2ncc(C#N)c(Nc3ccc(OCc4ccccn4)c(Cl)c3)c2cc1NC(=O)/C=C/CN(C)C	–	2 µM (active)
CC[C@@]1(O)C(=O)OCc2c1cc1n(c2=O)Cc2c-1nc1ccccc1c2/C=N/OC(C)(C)C	-53%	–
CSc1ccc(/C=C2/C(C)=C(CC(=O)O)c3cc(F)ccc32)cc1	–	25.9 µM (active)
CCN(CC)C(=O)Cc1csc(NS(=O)(=O)c2cccc(Cl)c2C)n1	-29.9%	–
Oc1ccc(C(O)CNCCCCCCNCC(O)c2ccc(O)c(O)c2)cc1O (stereo not given)	-3.63%	–
Cc1c(C)c2c(c(C)c1OC(=O)CCC(=O)OCCO)CC[C@@](C)(CCC[C@H](C)CCC[C@H](C)CCCC(C)C)O2	–	13 µM (active)

SMILES	activity change, negative = viability loss	Potency
Nc1c(I)cc(I)c(C(=O)N(CCC(=O)O)c2ccccc2)c1I	-16.3%	–
COC(=O)C1=C(C)NC(C)=C(C(=O)OCCN2CCN(C(c3ccccc3)c3ccccc3)CC2)C1c1cccc([N+](=O)[O-])c1 (stereo not given)	–	3.98 µM (active)
C[C@@H](O)[C@@H]1NC(=O)[C@H](CCCCN)NC(=O)[C@@H](Cc2c[nH]c3ccccc23)NC(=O)[C@H](Cc2ccccc2)NC(=O)[C@@H](NC(=O)[C@H](N)Cc2ccccc2)CSSC[C@@H](C(=O)N[C@H](CO)[C@@H](C)O)NC1=O	2.25% [at 20 µM]	–
COc1cc(/C=C/C(=O)O[C@H]2CC[C@]34C[C@]35CC[C@]3(C)[C@@H]([C@H](C)CCC=C(C)C)CC[C@@]3(C)[C@@H]5CC[C@H]4C2(C)C)ccc1O	–	18.4 µM (active)
C=CCc1cccc(/C=N/NC(=O)CN2CCN(Cc3ccccc3)CC2)c1O	–	10 µM (active)
CCCOc1ccn2c(C(C)=O)cc(-c3ccccc3S(C)(=O)=O)c2c1	-17.6%	–
CCC(C)C(N)C1=NC(C(=O)N[C@@H](CC(C)C)C(=O)N[C@H](CCC(=O)O)C(=O)N[C@H](C(=O)N[C@H]2CCCCNC(=O)[C@H](CC(N)=O)NC(=O)[C@@H](CC(=O)O)NC(=O)[C@H](Cc3cnc[nH]3)NC(=O)[C@@H](Cc3ccccc3)NC(=O)[C@H]([C@@H](C)CC)NC(=O)[C@@H](CCCN)NC2=O)[C@@H](C)CC)CS1 (stereo not given in full) (X1-L[dE]IK[dOrn]I[dF]H[dD]N; lactam 4-C)	-9.21% [at 20 µM]	–
CC(N[C@H]1CCCC[C@H]1NC(=O)c1ccc(Cl)cc1)c1cccc2ccccc12 (stereo not given in full)	–	7.08 µM (active)
COc1ccccc1OCC(O)CN1CCN(CC(=O)Nc2c(C)cccc2C)CC1 (stereo not given)	–	inactive
COCCCN1CCC(NC(=O)c2cc(Cl)c(N)c3c2OCC3)CC1	–	inactive
C[C@H](NC(=O)[C@@H](O)c1cc(F)cc(F)c1)C(=O)N[C@@H]1C(=O)N(C)c2ccccc2-c2ccccc21	-0.629%	–
O=C1CC[C@H](C(=O)N2CCCCC2)N1	6.12%	–
CCOC(=O)C1=C(O)C(=O)N(Cc2ccccc2)C1	-7.54%	–
Cc1cc(C2CCCCC2)n(O)c(=O)c1	–	2 µM (active)
CC(=O)[C@@]1(O)CC[C@H]2[C@@H]3C[C@H](C)C4=CC(=O)C=C[C@]4(C)[C@@]3(F)[C@@H](O)C[C@@]21C	-1.4%	–
CCCCN=C(N)NC(=N)N	-14%	–
C=CCn1c(=O)c2cnc(Nc3ccc(N4CCN(C)CC4)cc3)nc2n1-c1cccc(C(C)(C)O)n1	–	1 µM (active)
COc1cc(C(N)=O)ccc1NC(=O)[C@@H]1N[C@@H](CC(C)(C)C)[C@@]2(C(=O)Nc3cc(Cl)ccc32)[C@H]1c1cccc(Cl)c1F	–	11.2 µM (active)
Cc1cc(C(C)(C)C)cc(C)c1CC1=NCCN1	-13.2%	–
CCCCC(=O)O[C@]1(C(=O)CO)[C@@H](C)C[C@H]2[C@@H]3CCC4=CC(=O)C=C[C@]4(C)[C@@]3(F)[C@@H](O)C[C@@]21C	–	inactive
